# Screening data as filed in PubChem BioAssay.
# Sm TGR block = blocks Schistosoma mansoni thioredoxin glutathione reductase | Q962Y6 | purified TGR, DTNB reduction, TNB absorbance 405 nm | Potency, µM (highest dose often 114 µM), for the others: at the top dose activity change, negative = inhibition, usual class: inhibitors | 360,000 compounds, 3% hits | AID 485364; also: potency is read from the fitted curve at half-maximal effect; nearly all actives have a fitted effect of over 60% in size
#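 TGR 20 nM + NADPH 100 uM (dispensed conc.), cpd preinc 15 min RT; start with NADPH (500 uM addition) then DTNB (15 mM addition). Kinetic TNB absorbance, 405 nm filter. Four-parameter Hill fit across titration.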
# Pf growth 48h = inhibits P. falciparum growth in the first generation, 48 h. AID 504832. Potency, µM (series often up to 28.7 µM), for the others: at the top dose activity change, negative = inhibition, most hits filed as inhibitors. P. falciparum luciferase growth in erythrocytes, 48 h. 310,000 compounds, 5.9% hits; also: potency is read from the fitted curve at half-maximal effect
#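 Here the parasites carry a stable luciferase gene and grow inside erythrocytes in Albumax-based RPMI medium with compound for one erythrocytic cycle. Activity is scored as loss of luminescent signal.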
# Pf growth 96h = P. falciparum growth inhibition at 96 hours. P. falciparum luciferase reporter growth, 96 h. AID 504834. Potency, µM (series often up to 28.7 µM), without a hit: at the highest dose activity change, negative = inhibition, usual class: inhibitors. 320,000 compounds, 6.9% hits; also: potency is read from the fitted curve at half-maximal effect
#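 Compounds incubated with erythrocytes infected by luciferase-expressing P. falciparum (2% hematocrit, 0.05% parasitemia final) for 96 hours, 37 C in 5% CO2. Growth inhibition scored as decreased luciferase luminescence.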
# Giardia FBPA inh = blocks Giardia fructose-bisphosphate aldolase activity | purified Giardia FBPA | AID 2451 | Potency, µM (titrated, usually from 59.6 µM), for the others: top-dose activity, negative = inhibition, most hits filed as inhibitors | 290,000 compounds, 0.71% hits | A8B2U2; also: potency is read from the fitted curve at half-maximal effect; nearly all actives have a fitted effect of over 55% in size
# Target sequence (A8B2U2 whole entry, looked up): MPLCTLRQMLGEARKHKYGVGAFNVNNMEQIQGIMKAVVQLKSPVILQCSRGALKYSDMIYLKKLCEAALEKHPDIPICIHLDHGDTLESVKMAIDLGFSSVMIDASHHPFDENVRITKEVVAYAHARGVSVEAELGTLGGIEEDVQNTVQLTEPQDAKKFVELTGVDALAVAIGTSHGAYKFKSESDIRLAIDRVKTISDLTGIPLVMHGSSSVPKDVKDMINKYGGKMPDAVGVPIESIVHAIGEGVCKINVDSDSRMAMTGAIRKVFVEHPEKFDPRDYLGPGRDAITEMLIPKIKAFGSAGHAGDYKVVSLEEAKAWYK
#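 Giardia FBPA (40 nM reagent) was preincubated 10 min at RT with compound (up to 57.5 uM final), then substrate plus GAPDH/TPI/NAD/arsenate coupling system with diaphorase/resazurin was added; resorufin fluorescence (525/598 nm) was read after 20 min.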
# HCMV inh = human cytomegalovirus inhibition | HFF cells, HCMV-luciferase reporter, 72 h; hits give low values | activity change, negative = inhibition, % at 57.5 µM | 410,000 compounds, 4.5% hits | AID 1259415; in the data active = activity change below about -60%; inconclusive = no clear call, values can overlap the other calls; inactive = above about -39%
#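 Two-dose cell screen: HFF monolayers treated with compounds and infected with luciferase-expressing HCMV at 1 PFU/cell, 72 h at 37C, then lysed for luciferase measurement.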
# The depositor's hits bear a star; ? = inconclusive; . = no result shown; + = active, no number; [ ] = another dose, or the depositor's remark. In the library only some 14% were active in any assay of this set; here they are far more common. Unless noted, calls follow the shape of the dose curve; as a rule, active = well fitted curve in the direction sought with a large enough effect; inconclusive = small, poorly fitted or top-dose-only effect, or another doubt; inactive = no such curve, though single readings can be large; an effect the other way counts as inactive or inconclusive. % is scaled to controls: 0 for no effect and ±100 for the full control effect.
SMILES,Sm TGR block,Pf growth 48h,Pf growth 96h,Giardia FBPA inh,HCMV inh
O=C(O)c1cc(N(Cc2ccccc2O)Cc2cc(O)ccc2O)ccc1O,.,.,.,-29%,.
COC(=O)c1ccc(CNC(=O)c2ccccc2C(=O)NCC2(CBr)OCCO2)cc1,.,.,.,.,38
COCCCNC(=O)c1ccc(S(=O)(=O)c2ccc(Cl)cc2)c(NC(C)=O)c1,9%,-1%[0.00184 µM],-8%,0%,-18
O=C(O)c1nccnc1C(=O)Nc1ccc(S(=O)(=O)N2CCOCC2)cc1,25µM*,-2%,?,-17%,11
COCCN1C=C2C(=O)C(C)(OC(=O)CCC(=O)OC)C(=O)C=C2C=C1C1CC1 (centres undefined),-10%,36%,?,?,.
COc1ccc(C(C)=O)cc1CSc1nnc(Nc2ccccc2)s1,-23%,?,6.6µM*,-7%,-70*
N#Cc1c(Cl)nc(Cl)c2c1CCN(Cc1ccccc1)C2,35µM*,-16%,?,-15%,-5
CN(C)CCCNS(=O)(=O)c1ccc(-n2nnc3ccccc32)c([N+](=O)[O-])c1,-2%,0%,?,0%,-23
CN(C)c1ccc(C(CNC(=O)c2ccccc2C(F)(F)F)N2CCOCC2)cc1 (centres undefined),-1%,.,.,.,-8
O=C1NC(=S)S/C1=C\C=C\c1ccc([N+](=O)[O-])o1,2.2µM*,0.29µM*,0.29µM*,-20%,-100*
CCCCCCCCCCn1ccc(=N)cc1,11%,0.21µM*,?,2%,-100*
COc1ccc(Cn2c(SCc3ccc(C(=O)NC(C)c4ccccc4)cc3)nc3cccnc32)cc1 (centres undefined),4%,.,.,.,-4
CC1(C)CC(=O)C2=C(C1)OC1=C(C(=O)CC(C)(C)C1)C2c1ccc(O)c([N+](=O)[O-])c1,-4%,?,?,7%,32
c1ccc2c(c1)Sc1ccccc1-n1cnnc1-2,-21%,?,9.3µM*,-15%,-11
COc1ccccc1NS(=O)(=O)c1cc(NC(C)=O)ccc1N1CCCCC1,7%,-29%,9.3µM*,-6%,-32
COc1ccc(C(=O)OCC(=O)NCc2ccc3c(c2)OCO3)cc1S(=O)(=O)N1CCOCC1,.,.,.,.,-17
Cc1ccc(N=Nc2ccc(O)c3ncccc23)cc1C,?,?,?,-1%,-98*
CC1CCCN(c2ncnc3c2nnn3C)C1 (centres undefined),17%,.,.,.,-11
CCCCCCCCCC(=O)NO,.,-11%,?,.,.
COC(=O)CNC(=O)C1(CC(C)C)C=CCN1C(=O)c1ccccc1 (centres undefined),.,.,.,2%,.
OCCCc1nc2n(n1)C(c1ccccc1)C=C(c1ccccc1)N2 (centres undefined),25µM*,.,?,-13%,.
Cc1cccc(-c2nnc(C3CCN(S(=O)(=O)c4cccc(Cl)c4)CC3)o2)c1,-6%,.,.,.,-94*
O=C(CCNS(=O)(=O)c1ccc2[nH]c(=O)oc2c1)NCc1ccccc1,8%,7%,12µM*,.,-19
CCOc1ccc(-n2c(=S)sc3c(=O)[nH]c(SCC(=O)NC4CCCCC4)nc32)cc1,.,.,.,.,50
COc1cccc(-c2cccc3c4c([nH]c23)[C@@H]2C[C@H]3[C@@H](C(=O)N2CC4)[C@H](C)ON3C)c1,.,.,.,.,-28
SMILES,Sm TGR block,Pf growth 48h,Pf growth 96h,Giardia FBPA inh,HCMV inh
CC1=NN(C(=S)Nc2ccccc2)C(c2ccccc2)C1 (centres undefined),-2%,9.3µM*,2.6µM*,-13%,28
CCNC(=O)C1(C)CCCN(C(=O)c2sc(-c3ccccc3)nc2C)C1 (centres undefined),.,.,.,.,26
COc1ccc(C(=O)Nc2nnc(Cc3ccc(OC)c(OC)c3)s2)cc1,2%,0%,0%,1%,16
COc1ccc([C@@H]2CC=C(C(=O)O)[C@H](c3ccc(C)cc3)N2S(=O)(=O)c2ccc(C)cc2)cc1OC,.,.,.,.,-7
Cc1ccc(C)c(Nc2nn3c(=O)c4ccc(C(=O)NCc5cccs5)cc4nc3s2)c1,2%,.,.,.,-99*
CCOc1ccc(OCC)c(S(=O)(=O)NCc2ccccc2)c1,-13%,-2%,-17%,12%,39
Cn1c(=O)c2cc(NC(=O)Cc3ccccc3F)ccc2n1-c1ccc(C(C)(C)C)cc1,.,.,.,.,-31
O=C(CN1C(=O)NC(c2ccccc2)(c2ccccc2)C1=O)NCC(=O)Nc1ccc(F)cc1,-3%,?,-19%,.,50
O=c1[nH]c(C2CCN(S(=O)(=O)c3ccc4c(c3)OCCO4)CC2)nc2c1nnn2Cc1ccccc1F,-1%,?,13µM*,.,15
O=C(CCCOc1ccccc1)Nc1cc(S(=O)(=O)N2CCOCC2)ccc1N1CCOCC1,7%,?,?,.,-15
COc1cc(NC(=O)Nc2ccccc2OC)c(OC)cc1NC(=O)CN1CCCCC1,-22%,6.6µM*,-23%,-6%,-26
Clc1ccc(-c2ccc(CNCCSc3nnnn3-c3ccccc3)o2)cc1,8%,.,.,.,1
CC(NC(=O)c1cc2c(s1)CS(=O)(=O)C2)c1ccccc1 (centres undefined),0%,11%,52%,.,16
O=C(c1ccc(Cl)cc1)c1ccc(CN2C(=O)c3ccccc3C2=O)o1,-33%,0%,16%,3%,-13
O=C(NC(=S)Nc1cccc(NC(=S)NC(=O)c2ccco2)n1)c1ccco1,.,-10%,1.3µM*,?,-116*
COc1ccc(NC(=O)/C=C\C(=O)N(c2ccc(C(C)C)cc2)C(C(=O)NCc2ccco2)c2ccc(C)cc2)cc1 (centres undefined),56µM*,.,.,.,-11
CCOC(=O)CC1C(=O)NCCN1C(=O)c1cc2c(=O)n3ccccc3nc2s1 (centres undefined),-5%,.,10µM*,?,.
Cc1cc(Cl)c2oc(C(=O)N3CCN(c4cccc(C)n4)CC3)c(C)c2c1,-24%,7%,3.7µM*,-10%,155
Cc1c2c(n3c(nc4ccccc43)c1C#N)N(CCN(C)C)CC2,0%,2.1µM*,74%,3%,35
CCN1C(=O)c2ccccc2S(=O)c2ccc(C(=O)NCc3ccc(C)cc3)cc21 (centres undefined),-1%,.,.,.,65
CCc1ccc(C(O)c2ncc(-c3ccccc3Cl)[nH]2)cc1 (centres undefined),.,.,.,.,-96*
Cc1cccc(/C(N)=N/OC(=O)N2c3ccccc3Sc3ccccc32)c1,3%,?,6.6µM*,13%,-17
